± gives the standard deviation.

Common to all, as to experiment: peptide microarray binding signal (635 nm), min-max normalized on array (fraction of array maximum); higher = stronger binding
Common to all, as to conditions: peptide region: H3 1-13

The target of test [1] is T1, HaloTag-ATRX ADD domain (163-292).
T1 chain: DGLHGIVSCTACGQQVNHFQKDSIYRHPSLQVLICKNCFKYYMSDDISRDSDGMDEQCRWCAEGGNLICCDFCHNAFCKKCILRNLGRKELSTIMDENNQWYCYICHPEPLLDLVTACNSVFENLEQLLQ
As to the method: (§1)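 Histone 13-mer peptides were synthesized as cellulose conjugates with a C-terminal 20-atom PEG linker and printed in triplicate on nitrocellulose. The sequence given is the unmodified backbone; PTMs (Kme1/2/3, Kac, Sph/Tph, Rme/Rme2a/Rme2s, Rcit) are listed in the label and the 'peptide modifications' condition. Slides were probed at 4 °C for 1 h with biotin-labelled (HQ)5-HaloTag reader fusions (ATRX-ADD, ING2-PHD) then streptavidin-Alexa647, or with rabbit histone antibodies then anti-rabbit Alexa647. The mean 635 nm signal of the triplicate spots was scaled 0-1 between the lowest and highest values on each array.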

Test [2] concerns the target HaloTag-ING2 PHD (mouse Ing2 200-280). As to the method: as §1
In test [3] the target is anti-H3K4me3 antibody ab8580. As to the method:
as §1

Test [4] concerns the target anti-H3K9me3 antibody ab8898. How it is done: as §1
Where [5] appears, read: peptide modifications: H3T6ph H3K9ac, binder concentration: 1:2,000 dilution.
Where [6] appears, read: peptide modifications: H3T6ph H3K9ac, binder concentration: 1:10,000 dilution.
Setting [7] is: peptide modifications: H3T3ph H3K9me2, binder concentration: 1:2,000 dilution.
Where [8] appears, read: peptide modifications: H3T3ph H3K9me2, binder concentration: 1:10,000 dilution.
Where [9] appears, read: peptide modifications: H3T3ph, binder concentration: 1:2,000 dilution.
Setting [10] is: peptide modifications: H3T3ph, binder concentration: 1:10,000 dilution.
[11] abbreviates: peptide modifications: H3T6ph H3K9me1, binder concentration: 1:2,000 dilution.
[12] abbreviates: peptide modifications: H3T6ph H3K9me1, binder concentration: 1:10,000 dilution.
Where [13] appears, read: peptide modifications: H3T3ph H3K9ac, binder concentration: 1:2,000 dilution.
The mark [14] stands for this setting: peptide modifications: H3T3ph H3K9ac, binder concentration: 1:10,000 dilution.
[15] abbreviates: peptide modifications: H3T3ph H3K4me3, binder concentration: 1:2,000 dilution.
The mark [16] stands for this setting: peptide modifications: H3T3ph H3K4me3, binder concentration: 1:10,000 dilution.
The mark [17] stands for this setting: peptide modifications: H3T3ph H3K9me1, binder concentration: 1:2,000 dilution.
Setting [18] is: peptide modifications: H3T3ph H3K9me1, binder concentration: 1:10,000 dilution.
Setting [19] is: peptide modifications: H3T3ph H3K9me3, binder concentration: 1:2,000 dilution.
Where [20] appears, read: peptide modifications: H3T3ph H3K9me3, binder concentration: 1:10,000 dilution.
The mark [21] stands for this setting: peptide modifications: H3T6ph H3K9me2, binder concentration: 1:2,000 dilution.
Where [22] appears, read: peptide modifications: H3T6ph H3K9me2, binder concentration: 1:10,000 dilution.
The mark [23] stands for this setting: peptide modifications: H3T3ph H3K4me2, binder concentration: 1:2,000 dilution.
Where [24] appears, read: peptide modifications: H3T3ph H3K4me2, binder concentration: 1:10,000 dilution.

B1: H3 1-13 A R T K Q Tph A R Kac S T G G (peptide)
chain: ARTKQTARKSTGG
For B1, the “peptide microarray binding signal” value in test [1] (peptide modifications: H3T6ph H3K9ac, binder concentration: 50 nM) came to 0.00724 ± 0.00023; in test [1] (peptide modifications: H3T6ph H3K9ac, binder concentration: 500 nM), 0.0156 ± 0.0012; in test [2] (peptide modifications: H3T6ph H3K9ac, binder concentration: 10 nM) it was 0.0307 ± 0.002; in test [2] (peptide modifications: H3T6ph H3K9ac, binder concentration: 100 nM) it was 0.0441 ± 0.0085; in test [3] (setting [5]), 0.00995 ± 0.00061; in test [3] (setting [6]), 0.00622 ± 0.00014. In addition, the “peptide microarray binding signal” value in test [4] (setting [5]) is 0.00527 ± 0.00089; in test [4] (setting [6]) it was 0.00294 ± 0.00011.

B2: H3 1-13 A R Tph K Q T A R Kme2 S T G G (peptide)
chain: ARTKQTARKSTGG
Consider B2, for which the “peptide microarray binding signal” value in test [1] (peptide modifications: H3T3ph H3K9me2, binder concentration: 50 nM) was 0.0107 ± 0.00063; in test [1] (peptide modifications: H3T3ph H3K9me2, binder concentration: 500 nM), 0.0409 ± 0.02; in test [2] (peptide modifications: H3T3ph H3K9me2, binder concentration: 10 nM) it was 0.0306 ± 0.0047; in test [2] (peptide modifications: H3T3ph H3K9me2, binder concentration: 100 nM), 0.0365 ± 0.018; in test [3] (setting [7]) it was 0.0117 ± 0.0018; in test [3] (setting [8]) it was 0.0191 ± 0.0097. Further, the “peptide microarray binding signal” value in test [4] (setting [7]) amounted to 0.0295 ± 0.0016; in test [4] (setting [8]) it was 0.013 ± 0.0018.

B3: H3 1-13 A R Tph K Q T A R K S T G G (peptide)
chain: ARTKQTARKSTGG
For B3, the “peptide microarray binding signal” value in test [1] (peptide modifications: H3T3ph, binder concentration: 50 nM) was found to be 0.01044 ± 0.0001; in test [1] (peptide modifications: H3T3ph, binder concentration: 500 nM) it was 0.0136 ± 0.0015; in test [2] (peptide modifications: H3T3ph, binder concentration: 10 nM), 0.0146 ± 0.00026; in test [2] (peptide modifications: H3T3ph, binder concentration: 100 nM) it was 0.0137 ± 0.0036; in test [3] (setting [9]), 0.00119 ± 5e-05; in test [3] (setting [10]), 0.002568 ± 2.3e-05. In addition, the “peptide microarray binding signal” value in test [4] (setting [9]) was 0.00137 ± 6.5e-05; in test [4] (setting [10]) it was 0.002998 ± 2.6e-05.

B4: H3 1-13 A R T K Q Tph A R Kme S T G G (peptide)
chain: ARTKQTARKSTGG
For B4, the “peptide microarray binding signal” value in test [1] (peptide modifications: H3T6ph H3K9me1, binder concentration: 50 nM) stood at 0.00721 ± 0.00059; in test [1] (peptide modifications: H3T6ph H3K9me1, binder concentration: 500 nM) it was 0.0115 ± 0.00096; in test [2] (peptide modifications: H3T6ph H3K9me1, binder concentration: 10 nM), 0.0206 ± 0.0028; in test [2] (peptide modifications: H3T6ph H3K9me1, binder concentration: 100 nM), 0.0319 ± 0.0032; in test [3] (setting [11]) it was 0.00568 ± 0.0013; in test [3] (setting [12]), 0.0686 ± 0.046. Besides, the “peptide microarray binding signal” value in test [4] (setting [11]) was determined as 0.00584 ± 0.00057; in test [4] (setting [12]), 0.00582 ± 0.00014.

B5: H3 1-13 A R Tph K Q T A R Kac S T G G (peptide)
chain: ARTKQTARKSTGG
Turning to B5, the “peptide microarray binding signal” value in test [1] (peptide modifications: H3T3ph H3K9ac, binder concentration: 50 nM) amounted to 0.00881 ± 0.00025; in test [1] (peptide modifications: H3T3ph H3K9ac, binder concentration: 500 nM) it was 0.0147 ± 0.00088; in test [2] (peptide modifications: H3T3ph H3K9ac, binder concentration: 10 nM), 0.0255 ± 0.0014; in test [2] (peptide modifications: H3T3ph H3K9ac, binder concentration: 100 nM), 0.04 ± 0.0064; in test [3] (setting [13]), 0.0124 ± 0.0018; in test [3] (setting [14]) it was 0.00867 ± 0.00052. In addition, the “peptide microarray binding signal” value in test [4] (setting [13]) turned out to be 0.00523 ± 0.00022; in test [4] (setting [14]), 0.00363 ± 0.00025.

B6: H3 1-13 A R Tph Kme3 Q T A R K S T G G (peptide)
chain: ARTKQTARKSTGG
Consider B6, for which the “peptide microarray binding signal” value in test [1] (peptide modifications: H3T3ph H3K4me3, binder concentration: 50 nM) worked out at 0.00583 ± 0.0002; in test [1] (peptide modifications: H3T3ph H3K4me3, binder concentration: 500 nM), 0.0119 ± 0.00039; in test [2] (peptide modifications: H3T3ph H3K4me3, binder concentration: 10 nM), 0.0508 ± 0.0034; in test [2] (peptide modifications: H3T3ph H3K4me3, binder concentration: 100 nM) it was 0.103 ± 0.049; in test [3] (setting [15]), 0.277 ± 0.065; in test [3] (setting [16]), 0.724 ± 0.2. For the same molecule, the “peptide microarray binding signal” value in test [4] (setting [15]) stood at 0.055 ± 0.0067; in test [4] (setting [16]), 0.017 ± 0.00063.

B7: H3 1-13 A R Tph K Q T A R Kme S T G G (peptide)
chain: ARTKQTARKSTGG
On to B7, for which the “peptide microarray binding signal” value came out at 0.00815 ± 8.5e-05 in test [1] (peptide modifications: H3T3ph H3K9me1, binder concentration: 50 nM); 0.0174 ± 0.0014 in test [1] (peptide modifications: H3T3ph H3K9me1, binder concentration: 500 nM); 0.0307 ± 0.0023 in test [2] (peptide modifications: H3T3ph H3K9me1, binder concentration: 10 nM); 0.0507 ± 0.004 in test [2] (peptide modifications: H3T3ph H3K9me1, binder concentration: 100 nM); 0.00859 ± 0.0018 in test [3] (setting [17]); 0.0167 ± 0.0032 in test [3] (setting [18]). In addition, the “peptide microarray binding signal” value in test [4] (setting [17]) was found to be 0.00692 ± 0.00099; in test [4] (setting [18]), 0.0053 ± 0.00068.

B8: H3 1-13 A R Tph K Q T A R Kme3 S T G G (peptide)
chain: ARTKQTARKSTGG
Turning to B8, the “peptide microarray binding signal” value in test [1] (peptide modifications: H3T3ph H3K9me3, binder concentration: 50 nM) came to 0.0613 ± 0.011; in test [1] (peptide modifications: H3T3ph H3K9me3, binder concentration: 500 nM), 0.122 ± 0.03; in test [2] (peptide modifications: H3T3ph H3K9me3, binder concentration: 10 nM), 0.0186 ± 0.0018; in test [2] (peptide modifications: H3T3ph H3K9me3, binder concentration: 100 nM), 0.0397 ± 0.0029; in test [3] (setting [19]), 0.122 ± 0.066; in test [3] (setting [20]), 0.0819 ± 0.021. The figures for the “peptide microarray binding signal” value in test [4] (setting [19]) and in test [4] (setting [20]) were 0.459 ± 0.036 and 0.387 ± 0.046, respectively.

B9: H3 1-13 A R T K Q Tph A R Kme2 S T G G (peptide)
chain: ARTKQTARKSTGG
As for B9, the “peptide microarray binding signal” value was found to be 0.00674 ± 3.8e-05 in test [1] (peptide modifications: H3T6ph H3K9me2, binder concentration: 50 nM); 0.0151 ± 0.00044 in test [1] (peptide modifications: H3T6ph H3K9me2, binder concentration: 500 nM); 0.0226 ± 0.0028 in test [2] (peptide modifications: H3T6ph H3K9me2, binder concentration: 10 nM); 0.0292 ± 0.0053 in test [2] (peptide modifications: H3T6ph H3K9me2, binder concentration: 100 nM); 0.00732 ± 0.0017 in test [3] (setting [21]); 0.0124 ± 0.0021 in test [3] (setting [22]). Further, the “peptide microarray binding signal” value in test [4] (setting [21]) came out at 0.0419 ± 0.0095; in test [4] (setting [22]), 0.0174 ± 0.00085.

B10: H3 1-13 A R Tph Kme2 Q T A R K S T G G (peptide)
chain: ARTKQTARKSTGG
Regarding B10, the “peptide microarray binding signal” value is 0.00555 ± 0.0001 in test [1] (peptide modifications: H3T3ph H3K4me2, binder concentration: 50 nM); 0.00891 ± 0.00073 in test [1] (peptide modifications: H3T3ph H3K4me2, binder concentration: 500 nM); 0.0132 ± 0.0013 in test [2] (peptide modifications: H3T3ph H3K4me2, binder concentration: 10 nM); 0.0916 ± 0.0043 in test [2] (peptide modifications: H3T3ph H3K4me2, binder concentration: 100 nM); 0.0195 ± 0.0045 in test [3] (setting [23]); 0.024 ± 0.0033 in test [3] (setting [24]). The entries for the “peptide microarray binding signal” value in test [4] (setting [23]) and in test [4] (setting [24]) were 0.0022 ± 0.00054 and 0.00185 ± 8e-05, respectively.

These data come from the supplement of paper PMC4022240.
